Inconclusive results are not listed. Where a call stands in place of a potency, no number is given. Calls of active or inactive are those of the source. Calls come from the whole dose curve.
Potency is the fitted concentration of half-maximal effect.

The assay in a line: qHTS assay for small molecule disruptors of the mitochondrial membrane potential - 5 hr assay (AID 651755). Note: nearly all actives have a fitted effect of over 40% in size. As to conditions: JC-1-type ratio dye; series mostly up to 92.2 µM. The essentials:
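Seed HepG2 overnight, add compound, incubate 5 hr at 37C and 5% CO2, stain 30 min with Mito-MPS, then measure monomer (490/535 nm) and aggregate (540/590 nm) fluorescence.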
On the technique in general: In qHTS, concentration-response curves come from the screen itself.
As for `Nc1ccc(Cl)cc1N`, the Potency is 13.3 µM (active).

Regarding `Nc1ccc(Cl)cc1`, the Potency entry is “inactive”.

Regarding `O=[N+]([O-])c1c2ccccc2cc2ccccc12`, the Potency is 29.8 µM (active).

Regarding `Cc1cc(O)ccc1Cl`, the Potency entry is “inactive”.

As to `CC(C)(O)C(=O)Nc1ccc([N+](=O)[O-])c(C(F)(F)F)c1`, the Potency was 26.6 µM (active).

`Nc1ccc([N+](=O)[O-])cc1O`: the Potency is 37.6 µM (active).

With `CCCCOC(=O)c1ccccc1C(=O)OCc1ccccc1`, the Potency result is “inactive”.

As for `Nc1ccc(Sc2ccc(N)cc2)cc1`, the Potency entry is “inactive”.

For `Nc1cccc2c(N)cccc12`, the Potency was 5.96 µM (active).

`CN(C)NC(=O)CCC(=O)O`: the Potency entry was “inactive”.

As for `CN(C)[C@@H]1C(=O)C(C(N)=O)=C(O)[C@@]2(O)C(=O)C3=C(O)c4c(O)cccc4[C@@](C)(O)[C@H]3[C@H](O)[C@@H]12`, the Potency entry is “inactive”.

Regarding `COC(C)(C)CCCC(C)C/C=C/C(C)=C/C(=O)OC(C)C` (configuration not stated), the Potency entry is “inactive”.

As for `CC(=O)[O][Hg][c]1ccccc1`, the Potency was 13.3 µM (active).

In the case of `O=[N+]([O-])c1c(Cl)c(Cl)cc(Cl)c1Cl`, the Potency entry is “inactive”.

As to `CCCCC(CC)COC(=O)c1ccccc1C(=O)OCC(CC)CCCC` (configuration not stated), the Potency entry was “inactive”.

As to `COc1ccc(C(c2ccc(OC)cc2)C(Cl)(Cl)Cl)cc1`, the Potency is 37.6 µM (active).

As for `CC(C)(c1ccc(O)cc1)c1ccc(O)cc1`, the Potency was 33.5 µM (active).

The record behind these values is PubChem BioAssay (NCATS).
